Consider 63 compounds from PubChem BioAssay AID1465 (SRMLSC, 2008).

Structures are written as SMILES. Hit rate of the full screen: of about 220,000 compounds, about 160 (0.073%) were called active. Only a sample is shown. Results with a measured potency or affinity are listed apart. Unmarked numbers belong to inactive results.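 Rule for the calls: active = fold induction of absorbance versus untreated yeast above a set limit, then at least 30% activation at any dose in follow-up; inconclusive = repeats straddling the limit, or above it without dose testing; inactive = fold induction below the set limit.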

A short description of this test: enhancers of respiration in Yfh1-depleted yeast, dose response, Friedreich's ataxia, plus single-dose screen (AID 1465). To be noted: S. cerevisiae Yfh1-off respiration, WST-1 reduction, 72 h; at 50 µM; hits give high values. Background: Tetrazolium assays rely on reduction of a dye to a coloured formazan, in cell work by metabolically active cells.
The term fold induction denotes the ratio of treated to control signal. `CCOC(=O)C1=C(Cc2ccc(Cl)cc2)C(=O)c2ccccc2C1=O`: the fold induction is 1.27. The result for `CCOC(=O)C1=C(Cc2ccc(C)cc2)C(=O)c2ccccc2C1=O` reads 1.29.

Take `CCNS(=O)(=O)c1ccc(NC(=O)Nc2ccccc2OC)cc1`: the fold induction was 1.1. Take `Cc1nc2c(C)cccn2c1/C(O)=C1\C(=O)C(=O)N(CCN(C)C)C1c1ccncc1` (stereo not drawn): the fold induction is 1.11.

Regarding `Oc1ccc(CN2CCCCC2)c2cccnc12`, the fold induction was 0.69. `Oc1ccc(CN2CCN(Cc3ccccc3)CC2)c2cccnc12`: the fold induction is 1.36. With `COc1ccccc1N1CCN(Cc2cc(Br)c(O)c3ncccc23)CC1`, the fold induction was 0.74.

Turning to `Oc1ccc(CN2CCN(c3ccccc3)CC2)c2cccnc12`, the fold induction is 0.91. As to `CCOc1ccc(C(=O)NCC(=O)OCc2c(F)cccc2Cl)cc1`, the fold induction is 1.18. For `CCNC(=S)N(Cc1ccc(OC)cc1)C1CC(=O)N(c2ccc(OCC)cc2)C1=O` (stereo not drawn), the fold induction is 0.92. Next, `NC(=S)Nc1ccccc1Br`: 1; `Cc1ccc(/C=N/NC(=O)CN2CCN(Cc3ccccc3Cl)CC2)o1`: 0.97; `COC(=O)C(=NNc1c(C)n(C)n(-c2ccccc2)c1=O)C(=O)OC`: 1.

`Cc1c(NC=C(C#N)C#N)c(=O)n(-c2ccccc2)n1C`: the fold induction is 0.95. Next, `N#C/C(=N\Nc1ccc(Cl)cc1)C(=O)c1ccccc1`: 0.82. Next, `Cc1c(N/C=C/C(=O)c2ccc(Cl)cc2)c(=O)n(-c2ccccc2)n1C`: 1; `Cc1c(NN=C(C#N)C#N)c(=O)n(-c2ccccc2)n1C`: 0.98; `CCOC(=O)/C(C#N)=N/Nc1c(C)n(C)n(-c2ccccc2)c1=O`: 1. Take `O=C(c1cc2c(s1)CCCC2)N1CCN(S(=O)(=O)c2ccccc2C(F)(F)F)CC1`: the fold induction was 0.91. `CCC(C)/C(C)=N/NC(=O)c1cn(-c2ccccc2)nc1-c1ccccc1` (stereo not drawn): the fold induction is 0.83.

On to `O=C(O)CC(NC(=O)Cc1ccc([N+](=O)[O-])cc1)c1ccc2c(c1)OCO2` (stereo not drawn), for which the fold induction was 1. For the compound `Cc1ccc(-c2cc3nc(-c4ccccc4)cc(N4CCC5(CC4)OCCO5)n3n2)cc1`, the fold induction is 0.98. Next, `O=C(Nc1ccon1)c1cccc(C(F)(F)F)c1`: 0.98. With `C[C@@H]1Cc2c(O)c(O)cc(O)c2C(=O)O1`, the fold induction is 1.07. Consider `COc1c(O)cc2c(c1O)C(=O)CC(c1ccccc1)O2` (stereo not drawn), for which the fold induction is 0.86.

`Cc1cc2cc(C(c3nnnn3Cc3ccco3)N3CCCCC3)c(=O)[nH]c2cc1C` (stereo not drawn): the fold induction is 0.99. Next, `COc1ccc(OC)c(N2C(=O)CC(Cc3ccc(C)cc3)C2=O)c1` (stereo not drawn): 0.84.

In the case of `N#C/C(C(=O)N1CCCCC1)=C1\Nc2ccccc2S1`, the fold induction is 0.81. Regarding `CC(=O)C1=C(c2ccc(Br)cc2)C(=O)c2ccccc2C1=O`, the fold induction is 0.86. Take `COC1=C(c2ccccc2)C(=O)c2ccccc2C1=O`: the fold induction was 1.01.

`COc1ccc(C/C(O)=C(\C#N)c2nc3ccccc3[nH]2)cc1OC`: the fold induction was 1.12. On to `O=C(CC1(O)C(=O)Nc2ccccc21)c1ccc(-n2cnnn2)cc1` (stereo not drawn), for which the fold induction was 1.11. With `CC1CCCC(NC(=O)c2ccc3c(=O)n(CC4CCCO4)c(=O)[nH]c3c2)C1C` (stereo not drawn), the fold induction is 1.02. Consider `CCC(=O)/C=C1/Sc2ccccc2N1CC`, for which the fold induction is 0.79.

As for `CCOC(=O)/C(=C/C=C1\Sc2ccccc2N1CC)C(C)=O`, the fold induction is 0.99. Next, `COC(=O)c1ccccc1NC(=O)Cn1ccnc1`: 1.02.

As to `O=[N+]([O-])c1ccc(O)c2ncccc12`, the fold induction is 1.17. Regarding `CC(C)CC(=O)NC(c1cccs1)c1ccc2cccnc2c1O` (stereo not drawn), the fold induction was 0.99. Next, `CCC(=O)NC(c1cccs1)c1ccc2cccnc2c1O` (stereo not drawn): 0.88; `CC(=O)NC(c1ccco1)c1ccc2cccnc2c1O` (stereo not drawn): 0.91; `CCCC(=O)NC(c1ccco1)c1cc(Cl)c2cccnc2c1O` (stereo not drawn): 0.7. The result for `CCCC(=O)NC(c1ccco1)c1c(O)ccc2ccccc12` (stereo not drawn) reads 0.99; that for `O=C1CNC(=O)N1CC(=O)N1CCCc2ccccc21`, 1.04. For `COc1ccc(C)cc1S(=O)(=O)Nc1cc(Cl)ccc1Cl`, the fold induction was 0.94. Turning to `OC(COc1ccc2ccccc2c1)CN1CCN(c2ccc(F)cc2)CC1` (stereo not drawn), the fold induction was 0.93. As to `COc1ccc(/C=C2\Sc3ccc(C(=O)NCc4cccnc4)cc3N(C)C2=O)cc1OC`, the fold induction is 1.1.

Regarding `c1csc(-c2nnc(N3CCOCC3)c3ccccc23)c1`, the fold induction was 1.39. `Cc1c(Nc2ccc(C=O)cc2)c(=O)n(-c2ccccc2)n1C`: the fold induction is 1.09. In the case of `Clc1ccc(-c2n[nH]c3c2CCC3)cc1Cl`, the fold induction is 0.777.

With `CCC(=O)NNc1ncnc2c1cnn2C`, the fold induction was 1.06. With `CCOc1ccc(Oc2ccc(S(=O)(=O)N3CCOCC3)cc2N)cc1`, the fold induction is 1.12. Consider `CCc1nnc(NC(=O)CCC(=O)N2CCN(CCOc3ccc(C)cc3)CC2)s1`, for which the fold induction was 0.907. As for `COc1ccc(NC(=S)NNc2ccc([N+](=O)[O-])cc2S(=O)(=O)Nc2ccc(C)cc2C)cc1`, the fold induction is 1.25. Turning to `Cc1ccc(NC(=S)NNc2ccc([N+](=O)[O-])cc2S(=O)(=O)Nc2ccccc2C(=O)O)cc1C`, the fold induction is 1.09. Take `O=C(O)CCc1nn2c3ccccc3nc2n(CCN2CCCCC2)c1=O`: the fold induction is 1.09. For `COc1cc2c(cc1NC(=O)C(C)OC(=O)/C=C/c1ccc(OC(F)F)cc1)oc1ccccc12` (stereo not drawn), the fold induction was 1.12. `Cc1cc(/C=N/NC(=O)c2ccccc2F)c(C)n1-c1ccccc1`: the fold induction was 1.02. On to `COc1ccc(/C=N/NC(=O)c2cc(C)n(-c3ccccc3)c2C)cc1OC`, for which the fold induction was 0.99.

Consider `Cc1ccc(CCCOC(=O)C[N+]2(C)CCOCC2)cc1`, for which the fold induction is 1.14. As to `Cc1c(S(=O)(=O)N2CCN(C(c3ccccc3)c3ccccc3)CC2)c(=O)n(C)c(=O)n1C`, the fold induction is 1.25. In the case of `CN1/C(=C\C=O)C(C)(C)c2ccccc21`, the fold induction was 1.07.

Turning to `CN1/C(=C\C=C2/SC(=S)NC2=O)C(C)(C)c2ccccc21`, the fold induction is 1.04.

As to `CC(C)n1c(SCC(=O)c2ccc3c(c2)OCCO3)nc2c1c(=O)n(C)c(=O)n2C`, the fold induction is 1.06.
